PubChem BioAssay (NCATS)
Records with an inconclusive call do not appear. Values without a mark were called inactive. Calls of active or inactive are those of the source. The call rests on the fitted dose curve; in most records, active means well fitted cell-killing curve with a large enough effect; inconclusive means small, poorly fitted or top-dose-only effect, or effect the other way; inactive means no such curve, though single readings can be large or run the other way.

Assay: Quantitative High-Throughput drug screen in 47 multiple myeloma cell lines against the NCATS MIPE library collection: KMS28PE_JCRB cell viability assay (AID 1918983); further: nearly all actives have a fitted effect of over 35% in size
Details: KMS28PE multiple myeloma viability, CellTiter-Glo ATP, 48 h; series mostly up to 45.8 µM; viability, % of DMSO control: at the top concentration
Excerpt: PI: Beverly A. Mock Ph.D.
Laboratory of Cancer Biology and Genetics,
Center for Cancer Research, National Cancer Institute,
National Institute of Health, Bethesda, Maryland
Drug resistance and disease progression are common in multiple myeloma (MM) patients, underscoring the need for new therapeutic combinations. […] We hypothesized that effective combinations would reduce MYC expression and enhance p16 activity. […] These preclinical data identify potentially useful drug combinations for evaluation in drug-resistant MM and reveal potential mechanisms of combined drug sensitivity.
Described herein is the primary MIPE qHTS used to cherrypick compounds. Validated compounds were then further tested for potential synergistic activiy.
[1] Peat TJ, Gaikwad SM, Dubois W, Gyabaah-Kessie N, Zhang S, Gorjifard S, Phyo Z, Andres M, Hughitt VK, Simpson RM, Miller MA, Girvin AT, Taylor A, Williams D, D'Antonio N, Zhang Y, Rajagopalan A, Flietner E, Wilson K, Zhang X, Shinn P, Klumpp-Thomas C, McKnight C, Itkin Z, Chen L, Kazandijian D, Zhang J, Michalowski AM, Simmons JK, Keats J, Thomas CJ, Mock BA. Drug combinations identified by high-throughput screening promote cell cycle transition and upregulate Smad pathways in myeloma. Cancer Lett. 2023 Aug 1;568:216284. doi: 10.1016/j.canlet.2023.216284. Epub 2023 Jun 24. PMID: 37356470; PMCID: PMC10408729.
SEQUENCE No. (e.g., 1, 2, 3, etc.); […] (e.g., Cells, Incubation, Reagent, etc.); VALUE and DESCRIPTION.
1; Cells; 5 uL; white, solid bottom 1536-well Greiner assay plate.
2; Compounds; 23 nL; Kalypsis pin tool (Wako USA) equipped with a 1536-well pin head to transfer to the assay plates.
3; Incubation; 48 hours; 37C incubation.
4; Reagent;5uL; CellTiter Glo (Promega).
5; Detector; 425V; Luminescence; Viewlux PerkinElmer.
NOTES (numbers refer to Sequence numbers above)
1. The cell-based screening methods employed in this study were like those previously published. Briefly, the corresponding myeloma cell lines were screened in 1,536-well plates with 500 cells, 5-uL per well for inhibition of cell viability (assessed by measuring ATP levels with CellTiterGlo).
2. NCATS MIPE 4.0 library of approved and investigational drugs were added using the Kalypsis pin tool. Wells treated with DMSO only for 100% viability and media only for 0% viability were used as controls.
3. The assay plates were covered and incubated for 48 hours in a 37C, 5% CO2 incubator with controlled humidity.
4. After 48 hours, CellTilter-GloTM luminescent substrate mix (Promega) reagent was added to the assay plate and plates we incubated for 5 min at room temperature.
5. Signal was measured as median relative luminescence units on a ViewLux (PerkinElmer) multiplate reader.
[1] Heske CM, Davis MI, Baumgart JT, Wilson K, Gormally MV, Chen L, Zhang X, Ceribelli M, Duveau DY, Guha R, Ferrer M, Arnaldez FI, Ji J, Tran HL, Zhang Y, Mendoza A, Helman LJ, Thomas CJ. Matrix Screen Identifies Synergistic Combination of PARP Inhibitors and Nicotinamide Phosphoribosyltransferase (NAMPT) Inhibitors in Ewing Sarcoma. Clin Cancer Res. 2017 Dec 1;23(23):7301-7311. doi: 10.1158/1078-0432.CCR-17-1121. Epub 2017 Sep 12. PMID: 28899971; PMCID: PMC6636827.
Potency means the concentration at half of the fitted maximal effect.

Structure (SMILES) | viability, % of DMSO control | Potency
C[C@]12CCC(=O)C=C1CC[C@@H]1[C@H]3CC[C@](C)(O)[C@@]3(C)CC[C@@H]12 | 115% [at 92.2 µM] | 
CC(C)c1cccc(C(C)C)c1O | 136% | 
CN1C(=O)COc2c(C(=O)NC3CN4CCC3CC4)cc(Cl)cc21 (stereo not given) | 113% | 
CCC1(c2ccc(N)cc2)CCC(=O)NC1=O (stereo not given) | 110% | 
CC(NC(C)(C)C)C(=O)c1cccc(Cl)c1 (stereo not given) | 96% | 
CC(C)C[C@H](CN)CC(=O)O | 128% | 
C[C@](O)(CS(=O)(=O)c1ccc(F)cc1)C(=O)Nc1ccc(C#N)c(C(F)(F)F)c1 |  | 26.4 µM (active)
COc1cc(OC)c(OC)cc1C=O | 128% | 
CN1C(=O)CCS(=O)(=O)C1c1ccc(Cl)cc1 (stereo not given) | 115% | 
C[C@]12CC[C@H]3[C@@H](CC[C@@]45O[C@H]4C(O)=C(C#N)C[C@]35C)[C@H]1CC[C@H]2O | 136% | 
